This passage reports Potency and outcome results from PubChem BioAssay (NCATS).

Assay [1] can be described thus: qHTS Assay for Inhibitors of Fructose-1,6-bisphosphate Aldolase from Giardia Lamblia: Mammalian cellular toxicity (AID 2786).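 Further: compound exposure lasted 48 h before reading; nearly all actives have a fitted effect of over 60% in size.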 The gist of the method: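 Mammalian cytotoxicity surrogate: Chinese hamster ovary cells exposed to compound for 48 h at 37 °C. Cellular ATP then measured with ATPlite reagent, 20 min incubation.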
Assay [2] deals with Fructose-bisphosphate aldolase (Giardia intestinalis (strain ATCC 50803 / WB clone C6)) (UniProt A8B2U2). Put plainly: qHTS Assay for Inhibitors of Fructose-1,6-bisphosphate Aldolase from Giardia Lamblia: Primary screen confirmation (AID 2787).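 Further: aldolase product measured through coupled diaphorase step turning resazurin into fluorescent resorufin; series mostly up to about 58 µM; nearly all actives have a fitted effect of over 45% in size.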 In short, it runs like this:
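FBPA (40 nM in enzyme reagent, with 30 uM ZnCl2) was preincubated 10 min at RT with compound up to 57.5 uM final. Substrate plus coupled detection system was then added, and fluorescence (525/598 nm) was read after 20 min at RT.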
For orientation: qHTS replaces the single test concentration by a dilution series.

The target in assay [3] is Fructose-bisphosphate aldolase A (Oryctolagus cuniculus) (UniProt P00883). Put plainly: qHTS Assay for Inhibitors of Fructose-1,6-bisphosphate Aldolase from Giardia Lamblia: Rabbit FBPA Selectivity (AID 2794). Further: nearly all actives have a fitted effect of over 60% in size. The gist of the method: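 To triage Class I aldolase inhibitors, rabbit FBPA activity is followed through a glyceraldehyde-3-phosphate-linked enzyme cascade feeding AmpLite Red. Compounds (up to 57.5 uM final) sit 10 min with coupling enzymes before substrate; fluorescence is read 20 min later.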
Sequence of Fructose-bisphosphate aldolase A (Oryctolagus cuniculus) (P00883 whole entry, looked up): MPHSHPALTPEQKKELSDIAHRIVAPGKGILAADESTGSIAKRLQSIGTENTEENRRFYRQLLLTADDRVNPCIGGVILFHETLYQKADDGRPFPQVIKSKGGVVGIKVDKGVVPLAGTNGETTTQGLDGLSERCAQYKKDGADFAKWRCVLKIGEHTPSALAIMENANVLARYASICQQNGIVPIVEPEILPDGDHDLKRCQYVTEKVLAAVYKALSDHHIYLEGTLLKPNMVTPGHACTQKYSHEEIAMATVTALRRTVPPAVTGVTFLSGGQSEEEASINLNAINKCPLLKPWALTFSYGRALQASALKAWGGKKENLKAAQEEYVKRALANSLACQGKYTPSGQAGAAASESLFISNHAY

The nature of assay [4]: qHTS Assay for Inhibitors of Fructose-1,6-bisphosphate Aldolase from Giardia Lamblia: Coupling assay counterscreen confirmation (AID 2795). Further: nearly all actives have a fitted effect of over 55% in size. The gist of the method: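 Counterscreen, no aldolase: coupling enzyme reagent + cpd (up to 57.5 uM final), 10 min RT; add substrate + coupling system + AmpLite Red, 20 min RT; fluorescence ex 525/em 598 nm.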

The list shows a part of the results. A call without a number means that no potency is given here. Records with an inconclusive call do not appear. A number with no mark means an inactive call. Active and inactive are the calls of the source. The call rests on the fitted dose curve; in most records, active means well fitted inhibition curve with a large enough effect; inconclusive means small, poorly fitted or top-dose-only effect; inactive means flat fitted curve, though single readings scatter.

Sequence of Fructose-bisphosphate aldolase (Giardia intestinalis (strain ATCC 50803 / WB clone C6)) (A8B2U2 whole entry, looked up): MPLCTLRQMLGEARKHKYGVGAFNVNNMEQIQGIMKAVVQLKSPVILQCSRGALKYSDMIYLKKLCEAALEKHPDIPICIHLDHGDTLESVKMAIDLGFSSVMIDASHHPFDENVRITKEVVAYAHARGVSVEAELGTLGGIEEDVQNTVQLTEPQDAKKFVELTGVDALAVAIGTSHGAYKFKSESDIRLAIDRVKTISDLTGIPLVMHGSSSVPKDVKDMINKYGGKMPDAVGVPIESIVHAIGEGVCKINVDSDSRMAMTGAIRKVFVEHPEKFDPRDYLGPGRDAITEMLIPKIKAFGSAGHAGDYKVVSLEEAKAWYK

With `Cc1ccc(S(=O)(=O)NNC(=S)NC(C)(C)C)cc1`, in assay [1], the Potency entry was “inactive”. Besides, the outcome in assay [2] was inactive.

For `CC(C)(c1ccccc1)c1ccc(OCCN2CCCC2)cc1`, in assay [1], the Potency entry is “inactive”. In addition, the outcome in assay [2] was inactive.

As for `COc1cc(CN2CCN(Cc3ccc(C)cc3)CC2)c([N+](=O)[O-])cc1OC`, the outcome in assay [2], in assay [3] and in assay [4] was inactive. Consider `COc1ccc(OC)c(Nc2nc(-c3ccc(O)c(O)c3)cs2)c1`, for which the Potency entry in assay [1] was “inactive”. Moreover, the call in assay [4] was inactive.

`Cc1nnc(SCC2=C(C(=O)O)N3C(=O)C(NC(=O)Cn4nc(C)c(Cl)c4C)C3SC2)s1` (stereo not drawn): in assay [1], the Potency result is “inactive”. Also, in assay [3], the result was inactive. As for `Cc1cc(C)c2c(=O)[nH]c(SCC(=O)Nc3ccc(Br)cc3)nc2n1`, the call in assay [2] was inactive. Turning to `Cc1cccc(-c2nnc(SCC(=O)O)n2Cc2ccccc2)c1`, the Potency entry in assay [1] is “inactive”.
